# G9a inh: G9a (human) methyltransferase inhibition; Q96KQ7; G9a H3K9 monomethylation, AlphaScreen, 2 h; Potency, µM (highest dose often 102 µM), for inactives: top-dose activity, negative = inhibition, actives largely listed as inhibitors; 350,000 compounds, 8.8% hits; note: % is set by controls: 0 for no effect and ±100 for the full control effect; nearly all actives have a fitted effect of over 75% in size
#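 Quantitative HTS format: methyltransferase activity on a biotin-tagged H3K9 peptide is measured by AlphaScreen, using a rabbit anti-monomethyl-H3K9 antibody with streptavidin donor and anti-IgG acceptor beads. Final levels are 20 nM enzyme, 500 nM peptide, 20 uM SAM; 2 h RT.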
# Sfp PPTase inh: inhibitors of Bacillus subtilis Sfp phosphopantetheinyl transferase. Q9F4F7. 310,000 compounds, 3.5% hits. Potency, µM, inactives show largest response in the series, negative = inhibition, hits mostly inhibitors. AID 1490. Biochemical Sfp PPTase activity, qHTS;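 note: the enzyme is Sfp with the accession as filed and its product quenches rhodamine fluorescence; 0% = enzyme reaction without inhibitor and -100% = no enzyme wells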
#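 Fluorescence-quenching assay: 15 nM Sfp-PPTase preincubated 15 min at room temperature with compound, then 5 uM rhodamine-CoA and 12.5 uM BHQ-2-labelled YbbR peptide added. Fluorescence (ex 525/em 598 nm) read at start and after 30 min; difference gives rate.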
# BAZ2B block: inhibitors of human BAZ2B bromodomain. AlphaScreen BAZ2B-H3K14Ac peptide displacement. Q9UIF8. Potency, µM (titrated, usually from 114 µM), inactives show at the highest dose activity change, negative = inhibition, actives largely listed as inhibitors. AID 504333. 360,000 compounds, 4.4% hits; note: % is set by controls: 0 for no effect and ±100 for the full control effect; nearly all actives have a fitted effect of over 60% in size
#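 BAZ2B 50 nM plus b-H3(5-23)K14Ac 50 nM, PBS pH 7.4/0.01% Tween-20, 30 min RT; compound added (max 110 uM), 30 min RT; streptavidin donor/Ni-chelate acceptor beads 10 ug/mL final, 20 min dark; AlphaScreen read.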
# 12-LOX inh: blocks human arachidonate 12S-lipoxygenase; P18054; purified 12hLO, xylenol orange hydroperoxide absorbance; Potency, µM (series often up to 108 µM), without a hit: top-dose activity change, negative = inhibition, hits mostly inhibitors; 580,000 compounds, 1.1% hits; note: % is set by controls: 0 for no effect and ±100 for the full control effect
#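 Hydroperoxide product was detected by ferrous iron/xylenol orange as the 573 to 405 nm absorbance ratio. Arachidonic acid at 40 uM (final) was turned over for 30 min at room temperature by 150 nM human 12hLO, pH 7.0 Hepes buffer, after 15 min compound preincubation.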
# JMJD2A Tudor inh: JMJD2A Tudor domain (human) inhibition. AlphaScreen JMJD2A-Tudor / H3K4me3 peptide binding. Potency, µM (titrated, usually from 114 µM), for inactives: top-dose activity change, negative = inhibition, usual class: inhibitors. 390,000 compounds, 4.4% hits. AID 504339; note: % is set by controls: 0 for no effect and ±100 for the full control effect; nearly all actives have a fitted effect of over 50% in size
# Target sequence (O75164 whole entry, looked up, the tested form may be a part): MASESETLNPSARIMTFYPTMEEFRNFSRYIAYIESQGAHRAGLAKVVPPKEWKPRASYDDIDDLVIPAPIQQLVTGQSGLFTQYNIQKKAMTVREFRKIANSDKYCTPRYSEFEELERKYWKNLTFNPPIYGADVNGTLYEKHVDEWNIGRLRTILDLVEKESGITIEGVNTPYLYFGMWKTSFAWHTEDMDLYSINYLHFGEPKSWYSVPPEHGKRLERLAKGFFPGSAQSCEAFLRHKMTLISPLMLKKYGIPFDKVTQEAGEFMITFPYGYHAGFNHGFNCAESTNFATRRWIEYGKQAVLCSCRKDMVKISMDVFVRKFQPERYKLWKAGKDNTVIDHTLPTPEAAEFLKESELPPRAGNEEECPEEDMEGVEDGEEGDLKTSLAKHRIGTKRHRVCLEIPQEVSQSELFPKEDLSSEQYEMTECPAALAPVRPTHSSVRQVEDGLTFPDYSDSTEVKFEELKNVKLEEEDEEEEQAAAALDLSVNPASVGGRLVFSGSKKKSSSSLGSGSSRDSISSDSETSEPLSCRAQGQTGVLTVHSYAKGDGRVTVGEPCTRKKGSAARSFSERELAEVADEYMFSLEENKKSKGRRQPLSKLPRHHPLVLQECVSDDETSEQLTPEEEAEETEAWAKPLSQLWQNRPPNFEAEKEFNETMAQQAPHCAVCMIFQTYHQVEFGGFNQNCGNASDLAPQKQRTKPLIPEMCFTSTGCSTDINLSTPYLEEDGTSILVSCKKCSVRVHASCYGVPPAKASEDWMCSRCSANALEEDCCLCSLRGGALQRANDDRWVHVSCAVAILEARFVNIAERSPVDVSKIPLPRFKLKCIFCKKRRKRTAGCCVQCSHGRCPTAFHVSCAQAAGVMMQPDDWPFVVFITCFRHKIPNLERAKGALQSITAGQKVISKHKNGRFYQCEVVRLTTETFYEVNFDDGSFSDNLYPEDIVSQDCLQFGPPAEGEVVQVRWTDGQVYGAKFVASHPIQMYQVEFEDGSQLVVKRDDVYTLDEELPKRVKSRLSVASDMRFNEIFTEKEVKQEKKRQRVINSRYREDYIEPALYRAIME
# HP1b chromo inh: HP1-beta chromodomain-methylated histone interaction inhibition. P83916. AlphaScreen HP1-beta / biotin-H3K9me3 peptide binding. Potency, µM (highest dose often 114 µM), for inactives: top-dose activity change, negative = inhibition, actives largely listed as inhibitors. 390,000 compounds, 0.56% hits; note: nearly all actives have a fitted effect of over 70% in size
#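 AlphaScreen: HP1-beta (50 nM) preformed 30 min with biotin-H3(1-18)K9me3 peptide (50 nM) in PBS pH 7.4, 0.01% Tween-20. Compound added for 30 min at RT, then streptavidin donor/nickel chelate acceptor beads (10 ug/mL) for 30 min.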
# * = called active by the depositor; i = inactive; ? = inconclusive; nt = no result shown; [ ] = another dose, or the depositor's remark. This is a sample that favours compounds with a hit; in the whole collection about 8.7% have one here. Calls come from the whole dose curve; as a rule, active = well fitted curve in the direction sought with a large enough effect; inconclusive = small, poorly fitted or top-dose-only effect, or another doubt; inactive = no such curve, though single readings can be large; an effect the other way counts as inactive or inconclusive. Potency is the fitted concentration of half-maximal effect.
SMILES,G9a inh,Sfp PPTase inh,BAZ2B block,12-LOX inh,JMJD2A Tudor inh,HP1b chromo inh
Cc1ccc(-n2nnc(C(=O)NC(C)C)c2C)cc1Cl,nt,nt,nt,-6%,nt,nt
CC(=O)c1cc(NC(=O)c2ccccc2)c(=O)oc1C,32µM*,?,-21%,2%,-33%,?
CCc1ccc(-n2nc3cc(C)c(NC(=O)c4cc(OC)cc(OC)c4)cc3n2)cc1,5.6µM*,nt,?,-24%,-31%,6%
O=S(=O)(Nc1ccc(O)c2ccccc12)c1ccc(Br)cc1,40µM*,-18%,45µM*,nt,nt,nt
COc1cc(/C=C2/CCc3ccccc3C2=O)cc(OC)c1OC,24%[59 µM],-17%,3%,-21%,-14%,4%
COc1ccc(NC(=O)NNC(=O)CCc2ccc(O)c(O)c2)cc1OC,-12%,-27%,-17%,?,28µM*,?
Cc1ccc(C(Nc2ccccc2)c2ccc3ccc(C)nc3c2O)c(C)c1 (stereo not drawn),nt,nt,nt,-12%,nt,nt
O=C(CCN1C(=O)/C(=C/c2ccccc2Cl)SC1=S)N1CCCC1,13%,-15%,25µM*,-8%,?,?
S=C(NCCNc1c(Cl)c(Cl)c(Cl)c(Cl)c1Cl)Nc1ccccc1,nt,nt,nt,13µM*,nt,nt
CC(=O)c1ccc(N2CCN(c3ccccc3O)CC2)c([N+](=O)[O-])c1,45µM*,4%,?,-24%,?,?
C/C(O)=C(\C#N)c1nnc2n1CCCCC2,10µM*,?,56µM*,?,?,9%
CC(C)[C@H](NC(=O)NCc1ccc(Cl)cc1)C(=O)O,15%[12.7 µM],24%,12%,16%,-1%,33%
CSc1ccccc1C(=O)Nc1cccc(C)c1,45µM*,10%,3%,-23%,-7%,37%
O=c1cnc(-c2ccc(Cl)cc2)cn1O,2%,-4%,?,50µM*,89µM*,1%
N#Cc1c(N)n[nH]c1CCCNC(=O)c1cc(-c2ccncc2)nc2ccccc12,nt,nt,nt,31%,nt,nt
CC(=O)Nc1cccc(/C(C)=N\NC(=O)c2ccc(Cn3nc([N+](=O)[O-])c(Cl)c3C)o2)c1,0%[2.33 µM],0%,-3%,-7%,50µM*,-7%
CC(C)CNc1cc(N2CCCC2)ccc1[N+](=O)[O-],11µM*,-26%,?,-4%[57.4 µM],?,-28%
COc1ccc(OC)c(N=C2C(=O)Nc3ccccc32)c1,?,9%,?,-21%,-31%,0%
CCOC(=O)c1c(CN2CCN(c3ccccc3)CC2)oc2ccc(O)cc12,40µM*,4%,?,-12%,?,-2%
COc1ccc(CCNC(=O)c2ccc(-c3ccc([N+](=O)[O-])cc3Cl)o2)cc1,35µM*,50µM*,-34%,?,?,-12%
CC(C)C[C@H](NC(=O)c1[nH]cnc1C(=O)N[C@@H](C)C(=O)OCc1ccccc1)C(=O)OCc1ccccc1,nt,nt,nt,27%,-31%,37%
NC(=S)N/N=C/c1ccc(-c2ccccc2)o1,6.3µM*,4%,?,i,-35%,14%
CC(C(=O)Nc1ccc(N2CCOCC2)cc1)N1C(=O)c2ccccc2C1=O (stereo not drawn),9%[12.7 µM],-8%,11%,1%,-9%,35%
O=C1COC[C@H]([C@H](O)c2ccc(NC(=O)c3ccc(C(F)(F)F)cc3)cc2)N1,nt,nt,nt,20%[176 µM],nt,nt
CC(=O)N1c2ccccc2Sc2ccc3ccccc3c21,nt,nt,nt,9%,nt,nt
Cc1cc(C)cc(OCC(=O)N/N=C/c2ccco2)c1,-8%,14%,-16%,0%,2%,17%
Cc1sc2ncnc(N/N=C/c3ccc(O)cc3)c2c1C,9%[59 µM],-9%,-30%,-3%,-19%,10%
COc1ccc(CCN(C)C(=O)CC(c2cccc(F)c2)c2cn(C)c3ccccc23)cc1OC (stereo not drawn),nt,nt,nt,41%,nt,nt
O=C(O)c1ccc(N2CCOCC2)nc1,nt,nt,nt,-1%,nt,nt
O=C(Nc1ccccc1C(=O)O)c1cccc(S(=O)(=O)Nc2ccc(Br)cc2)c1,13%,16%,-2%,16µM*,-21%,-7%
